The supplement of paper PMC11219838
Values without a mark were called inactive.

Legend:
Conditions in all cases: 60 µM; 5 days; temperature: 20 °C
Meloidogyne hapla J2 = test: proportion of mobile M. hapla J2 relative to DMSO control (fraction of DMSO control); higher = more viable, less nematicidal, active = 0.7 or less
Procedure, shortened: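 Two biological replicates were run and averaged, each on 96-well plates in which about 25 M. hapla J2 sat in distilled water per well. Compound was pinned in to give 60 µM final and 0.6% v/v DMSO, and the sealed plates were shaken at 200 rpm and 20 °C for 5 days before 2 µL 1 M NaOH was added. Mobility was scored microscopically and divided by the mean from the plate's DMSO-only wells, of which there were eight.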

[1] = test system: Caenorhabditis elegans dauer (daf-2(e1370)); test: proportion of mobile C. elegans dauer larvae relative to DMSO control (fraction of DMSO control); higher = more viable, less nematicidal, active = 0.63 or less; extreme values may be limits of the assay
Procedure, shortened: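 The proportion of mobile worms, relative to DMSO wells, was scored by dissection microscope and averaged over two biological replicates. Worms were C. elegans dauers, about 20 per well in liquid NGM in 96-well plates, generated from synchronized larvae on MYOB plates with E. coli OP50 at 25 °C for 48 h. They were treated with compound pinned to 60 µM final (0.6% v/v DMSO) and kept in sealed plates shaken at 200 rpm for 5 days at 20 °C.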

Ditylenchus dipsaci = test: proportion of mobile D. dipsaci (mixed stage) relative to DMSO control (fraction of DMSO control); higher = more viable, less nematicidal, active = 0.86 or less; extreme values may be limits of the assay
Procedure, shortened: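 The worms, D. dipsaci raised on pea plants in Gamborg B-5 agar, were recovered through a filter funnel into water. Each well of a 96-well plate then held about 20 of them in distilled water plus pinned compound at 60 µM final (0.6% v/v DMSO), and the sealed plates were shaken at 200 rpm at 20 °C for 5 days. Following addition of 2 µL 1 M NaOH, mobile worms were counted by microscopy, and mobility was expressed against DMSO controls as the average of two biological replicates.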

Structure (SMILES)	proportion of mobile M. hapla J2 (Meloidogyne hapla J2)	proportion of mobile C. elegans dauer larvae [1]	proportion of mobile D. dipsaci (Ditylenchus dipsaci)
COc1ccc(-c2nnc(SCC(=O)c3ccc4ccccc4c3)o2)cc1	1.03	1	1
Cc1ccccc1-c1nc(-c2ccccc2Cl)no1	0.985	1	1
Cc1ccc(-c2nnc(SCC(=O)Nc3nccs3)o2)cc1	1.04	1	1
Cc1ccc(-c2noc(COc3cc(C)cc(C)c3)n2)cc1	1.02	1	1
COc1ccc(C(=O)CSc2nnc(-c3ccccc3)o2)cc1	0.987	1	1
Cc1ccc(NC(=O)CSc2nnc(-c3ccco3)o2)cc1Cl	0.96	1	0.5 (active)
C=CCOc1ccc(-c2nc(-c3cccnc3)no2)cc1	0.965	0.5 (active)	0.5 (active)
CCOc1ccccc1NC(=O)CSc1nnc(-c2ccccc2)o1	0.977	1	1
CCOc1ccc(-c2nc(-c3ccc(C)cc3)no2)cc1	0.966	0.5 (active)	1
COc1ccc(-c2nnc(SCC(=O)Nc3ccc(Br)cc3C(C)C)o2)cc1	1	1	1
Cc1cccc(-c2noc(-c3cccc(Cl)c3)n2)c1	1	1	1
O=C(Nc1ccccc1-c1nc(-c2cccnc2)no1)c1ccc(Cl)cc1	0.98	1	1
CC(C)(C)c1ccc(-c2noc(COc3ccccc3)n2)cc1	0.776	1	1
CCN(CC)C(=O)CSc1nnc(-c2ccc(Br)cc2)o1	1.04	1	1
COc1cccc(NC(=O)CSc2nnc(-c3ccc(C)cc3)o2)c1	1.04	1	1
Fc1ccc(-c2nc(-c3ccc4c(c3)OCO4)no2)cc1	1.02	1	1
Cc1ccc(OCc2nc(-c3ccc(Cl)cc3)no2)cc1C	1.05	1	1
O=C(CSc1nnc(-c2ccccc2)o1)Nc1cccc(Br)c1	1.05	1	1
Cc1ccc(NC(=O)CSc2nnc(-c3ccccc3)o2)cc1C	0.983	1	1
Cc1nc(CSc2nnc(-c3ccc(Cl)cc3)o2)cs1	0.947	1	1
Cc1ccc(OCc2nc(-c3ccccc3Cl)no2)c(C)c1	1	1	1
COc1ccc(-c2nnc(SCC(=O)Nc3ccc(Br)c(C)c3)o2)cc1	0.999	1	1
COc1cccc(-c2noc(COc3cccc(C)c3C)n2)c1	1.04	1	1
COc1cccc(-c2noc(COc3cc(C)ccc3C)n2)c1	0.873	1	1
Cc1ccc(OCc2nc(-c3ccncc3)no2)c(Br)c1	0.993	1	1

Structure (SMILES)	proportion of mobile M. hapla J2 (Meloidogyne hapla J2)	proportion of mobile C. elegans dauer larvae [1]	proportion of mobile D. dipsaci (Ditylenchus dipsaci)
Cc1ccccc1-c1nnc(SCc2ccccc2)o1	0.986	1	1
COC(=O)c1ccc(Cl)c(NC(=O)CSc2nnc(-c3ccc(Cl)cc3)o2)c1	0.77	1	1
COc1ccc(-c2noc(-c3ccc(C)c(C)c3)n2)cc1	0.807	1	1
COc1cccc(CSc2nnc(-c3ccco3)n2C)c1	0.965	1	1
COc1nc(-c2ccc(C)cc2)ccc1-c1noc(-c2ccc(F)cc2)n1	0.925	1	1
Fc1ccc(-c2nc(-c3cccc(C(F)(F)F)c3)no2)cc1	0.939	1	1
CCCc1nnc(CSc2nnc(-c3ccc(Cl)cc3)o2)o1	0.983	1	0.812 (active)
CCOC(=O)c1ccc(NC(=O)c2ccccc2-c2nc(-c3cccc(C)c3)no2)cc1	0.777	1	1
COc1ccc(-c2noc(-c3cccc(Br)c3)n2)cc1	0.987	1	1
COc1ccc(OCc2nc(-c3cccc(Br)c3)no2)cc1	1	1	1
COc1ccc(-c2nnc(SCC(=O)c3ccccc3)o2)cc1	0.767	1	1
O=C(CSc1nnc(-c2ccncc2)o1)Nc1cc(C(F)(F)F)ccc1Cl	0.841	1	1
COc1ccc(-c2nnc(SCc3ccc(Cl)cc3Cl)o2)cc1	1.04	1	1
COc1ccc(-c2nnc(SCc3c(Cl)cccc3Cl)o2)cc1	1	1	1
Cc1cc(OCc2nc(-c3ccccn3)no2)cc(C)c1Cl	1.05	1	1
CCOc1ccccc1-c1nc(-c2ccc(NC(=O)Cc3ccccc3OC)cc2)no1	1.04	1	1
Fc1cccc(Cl)c1CSc1nnc(-c2ccccc2)o1	1	0.977	1
Brc1ccc(OCc2nc(-c3ccc4c(c3)OCO4)no2)cc1	0.943	1	1
Brc1ccc(-c2noc(COc3ccc4c(c3)OCO4)n2)cc1	1.06	1	1
O=C(CSc1nnc(-c2ccc(Cl)cc2Cl)o1)Nc1ccccn1	0.838	1	1
O=C(CSc1nnc(-c2ccccc2)o1)Nc1cccc(F)c1	0.853	1	1
O=C(c1ccccc1-c1nc(-c2ccc(Cl)cc2)no1)N1CCCCC1	0.941	1	1
Cc1ccc(-c2nc(-c3ccc(C(F)(F)F)cc3)no2)cc1	0.952	0.5 (active)	1
Cc1ccc(NC(=O)CSc2nnc(-c3ccc(C(C)(C)C)cc3)o2)c(C)c1	0.766	1	1
O=C(CSc1nnc(-c2ccc(Cl)cc2)o1)NC1CCCCC1	0.918	1	1

Structure (SMILES)	proportion of mobile M. hapla J2 (Meloidogyne hapla J2)	proportion of mobile C. elegans dauer larvae [1]	proportion of mobile D. dipsaci (Ditylenchus dipsaci)
Cc1ccccc1OCc1nc(-c2ccc(Cl)cc2)no1	1.04	1	1
Cc1cc(OC(C)c2nc(-c3ccccn3)no2)ccc1Cl (centres undefined)	1.03	1	1
CCc1ccc(OCc2nc(-c3ccc(Cl)cc3)no2)cc1	1.03	1	1
O=C(CSc1nnc(-c2ccccc2Cl)o1)Nc1ccc(Br)cn1	0.851	1	1
Cc1cccc(OC(C)c2nc(-c3ccncc3)no2)c1 (centres undefined)	0.988	0.85	1
COc1ccc(Cl)cc1-c1noc(-c2cccc(C)c2)n1	1.05	1	1
CCCC(=O)Nc1ccccc1-c1nc(-c2ccccn2)no1	0.965	1	1
Brc1ccc(-c2noc(-c3cccs3)n2)cc1	0.884	0.383 (active)	1
COC(=O)c1ccc(NC(=O)CSc2nnc(-c3ccc(Cl)cc3Cl)o2)cc1	0.929	1	1
CCOc1ccccc1-c1nc(-c2ccc(Br)cc2)no1	0.916	1	1
Cc1ccc(OCc2nc(-c3cccnc3)no2)cc1C	1.02	1	1
Clc1ccc(-c2nc(-c3cccnc3)no2)c(Cl)c1	1.04	0.625 (active)	1
CC(=O)Nc1ccc(NC(=O)c2ccccc2-c2nc(-c3cccc(C)c3)no2)cc1	1.01	1	1
Cc1ccc(OC(C)c2nc(-c3ccc4c(c3)OCO4)no2)cc1C (centres undefined)	0.943	1	1
CCSc1nnc(-c2ccc(Cl)cc2Cl)o1	0.607 (active)	0 (active)	0.739 (active)
O=C(CSc1nnc(-c2ccccc2)o1)NC1CC2CCC1C2 (centres undefined)	0.795	1	1
CCn1c(SCc2nc(-c3cccs3)no2)nnc1-c1ccco1	0.813	1	1
Fc1cccc(Cl)c1CSc1nnc(-c2ccccc2Cl)o1	0.988	1	1
Cc1ccc(OCc2nc(-c3ccc4c(c3)OCO4)no2)cc1C	1.04	1	1
c1ccc2c(OCc3nc(-c4ccncc4)no3)cccc2c1	0.979	1	1
COc1cccc(-c2noc(-c3cccc(F)c3)n2)c1	1.01	1	1
COc1ccccc1OCc1nc(-c2ccccc2)no1	0.973	1	1
CC(=O)Nc1cccc(-c2nnc(SCc3ccccc3)o2)c1	0.976	1	1
